Hit rate of the full screen: of about 650,000 compounds, about 5,900 (0.91%) were called active. This is one part of a sample in which actives are shown more often than they occur. No stated cut-off is given here; in the data, active means inhibition above about 50%; inactive means the rest.
What follows are compounds tested against Microphthalmia-associated transcription factor (Homo sapiens) (UniProt O75030) (assay: MITF inhibitors, primary screen, biochemical, AlphaScreen, human (AID 1259374;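 further: 0% = vehicle wells with protein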)). Settings: AlphaScreen MITF homodimerization, bead proximity signal; at 2.6 µM; stronger effect = higher value.
Microphthalmia-associated transcription factor (Homo sapiens), sequence (O75030 whole entry, looked up): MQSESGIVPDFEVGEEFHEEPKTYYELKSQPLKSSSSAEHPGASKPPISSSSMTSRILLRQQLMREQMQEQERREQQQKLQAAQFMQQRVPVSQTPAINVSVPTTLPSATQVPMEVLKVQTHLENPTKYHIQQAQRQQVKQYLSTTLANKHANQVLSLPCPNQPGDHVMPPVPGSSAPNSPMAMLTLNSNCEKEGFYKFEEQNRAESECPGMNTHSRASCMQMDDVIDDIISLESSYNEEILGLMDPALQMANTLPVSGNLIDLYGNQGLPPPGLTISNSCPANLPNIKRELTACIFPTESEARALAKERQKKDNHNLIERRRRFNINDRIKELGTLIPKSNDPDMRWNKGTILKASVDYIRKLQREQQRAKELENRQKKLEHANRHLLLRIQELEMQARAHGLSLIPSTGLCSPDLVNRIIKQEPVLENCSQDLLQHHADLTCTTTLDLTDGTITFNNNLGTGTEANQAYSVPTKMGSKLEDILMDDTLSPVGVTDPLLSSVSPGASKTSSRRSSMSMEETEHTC

SMILES | inhibition
COc1ccc(-c2nc3n(c2NC(C)(C)C)CCNC3)cc1 | 0.05% (inactive)
CCCS(=O)(=O)N1CCN(C(=O)c2cccs2)CC1 | 16.3% (inactive)
CCOC(=O)N1CCN(Cc2cc(Br)c(OC)cc2OC)CC1 | 8.78% (inactive)
Cc1nc(N2CCCCC2C)c2c(C)c(C(=O)NC3CCCCC3)sc2n1 (stereo not given) | 9.14% (inactive)
CCOC(=O)C1CCN(Cc2ccccc2F)CC1 | 26.1% (inactive)
CCCS(=O)(=O)N1CCN(C(C)C)CC1 | 87.2% (active)
Nc1c(C(=O)Nc2ccccc2)nnn1Cc1ccc(F)cc1 | 3.54% (inactive)
COc1cc(Br)c(/C=C2/NC(=O)N(c3cccc(Cl)c3)C2=O)cc1OC | -4.06% (inactive)
CCn1cc(C(=O)N[C@H](C)Cn2nnc3ccccc32)c(=O)c2ccc(C)nc21 | 0.5% (inactive)
COc1ccc(S(=O)(=O)N(C)CC(=O)Nc2ccc(F)cc2F)cc1OC | -13.8% (inactive)
CN(Cc1cccs1)C(=O)CC1(c2cccc(F)c2)CC(=O)N(C2CCCC2)C1=O (stereo not given) | 7.07% (inactive)
Cc1cc(NC(=O)CNCCCN(C)C)no1 | 64.8% (active)
Cc1cc(-c2ccc(S(=O)(=O)NC3CCC(C)CC3)cc2)on1 (stereo not given) | 4.94% (inactive)
COCCn1nnnc1C(C)N(CCCO)Cc1cc2cc(C)ccc2[nH]c1=O (stereo not given) | -3.49% (inactive)
COc1ccc(NC(=O)NN2CCN(C)CC2)c(OC)c1 | -3.56% (inactive)
CCOc1ccc(-c2ccc(SCC(=O)Nc3cc(C)on3)nn2)cc1 | 4.05% (inactive)
COc1ccc(/C=C/C(=O)NCc2ccccc2OC)cc1 | -9.24% (inactive)
CCOc1cccc(/C=N/NC(=O)COc2cccc(C)c2C)c1O | 2.99% (inactive)
COc1ccc(NC(=O)CN2CCN(S(=O)(=O)c3cc(Cl)ccc3OC)CC2)c(OC)c1 | 6.53% (inactive)
Cc1nnc(SCC(=O)Nc2ccc(Cc3ccc(NC(=O)CSc4nnc(C)s4)c(C(=O)O)c3)cc2C(=O)O)s1 | 10.6% (inactive)
COc1ccc(OC)c(CN2CCC(C(=O)NCC(C)C)CC2)c1 | 10.5% (inactive)
CSc1cccc(NC(=O)C2C3C=CC4(O3)C2C(=O)N(CCCN2CCCC(C)C2)C4C(=O)NC2CCCCC2)c1 (stereo not given) | 1.08% (inactive)
CCOC(=O)c1ccc(NC(=O)CCc2c(C)nc3nc(CN)nn3c2C)cc1 | 6.45% (inactive)
COC(=O)c1sc2ccccc2c1NC(=O)c1ccc2c(c1)OCCO2 | 4.39% (inactive)

SMILES | inhibition
CC(C)NC(=O)NC(=O)COC(=O)c1ccc(Cl)c(S(N)(=O)=O)c1 | 0.26% (inactive)
Cc1ccc(C2/C(=C(/O)c3ccc(Cl)cc3)C(=O)C(=O)N2CCN(C)C)cc1 (stereo not given) | -18.6% (inactive)
Cc1cc(C)c(NS(=O)(=O)c2ccc3c(c2)n(C)c(=O)c(=O)n3C)c(C)c1 | 4.25% (inactive)
CC(CCn1cccn1)NC(=O)CCc1nnc(-c2ccccc2)o1 (stereo not given) | 1.03% (inactive)
CCN1C(=O)/C(=C\c2ccc(O)cc2)C(=O)NC1=S | 3.62% (inactive)
O=C1NC(=S)N(Cc2ccco2)C(=O)/C1=C\c1ccc(N2CCOCC2)cc1 | 75.1% (active)
CCCCCCOC(=O)c1ccc(-c2ccc(-c3ccc(C(=O)OCCCCCC)cc3)cc2)cc1 | 14.5% (inactive)
O=C(Oc1ccc2sc(=O)oc2c1)c1cccc(C(F)(F)F)c1 | -7.72% (inactive)
CCc1ccc(C(=O)CC(c2ccccc2)C2CCCCC2=O)cc1 (stereo not given) | 2.82% (inactive)
CC1=CC(C)(C)N2C(=O)C(=O)c3cc(OC(=O)C(C)(C)C)cc1c32 | -9.06% (inactive)
CCCCSc1nnc(CNC(=O)Cc2ccccc2)n1-c1ccc(Cl)c(Cl)c1 | 15.1% (inactive)
CNC(=O)c1ccccc1Nc1cc(Nc2ccc(N3CCOCC3)cc2OC)ncc1F | 4.9% (inactive)
Cc1c(C(C)NC(=O)c2csc(C(C)C)n2)cnn1-c1ccccn1 (stereo not given) | 1.61% (inactive)
CCOc1cccc(CN2CCCCC2)c1O | 12.8% (inactive)
Cc1c(C(=O)Nc2cccc(C(F)(F)F)c2)sc2ncn(C)c(=O)c12 | -1.25% (inactive)
Cc1nc(NC(=O)c2cc(Br)ccc2Cl)sc1C | 53.2% (active)
CCOC(=O)C1=C(O)/C(=C\c2cccc(Cl)c2)N=C1C | -3.89% (inactive)
Cn1c(C(=O)O)c(CC(=O)Nc2ccc(F)cc2)c2ccccc21 | -7.75% (inactive)
O=[N+]([O-])c1ccccc1CN1CCN(Cc2cccnc2)CC1 | 61.9% (active)
Cc1ccc(/C=C2/C(=O)N(C)C(=S)N(c3ccccc3)C2=O)s1 | 23.2% (inactive)
Cc1cc(C(C)(C)C)ccc1OCCN1CCNCC1 | 52.3% (active)
CC(=O)Nc1ccc(Oc2cc(NC(=O)c3cccc(F)c3)cc([N+](=O)[O-])c2)cc1 | 9% (inactive)
N#Cc1nc(COc2cccc(Cl)c2)oc1NCCCn1ccnc1 | 62.2% (active)
O=C(NNC(=O)c1cc([N+](=O)[O-])ccc1Cl)c1cccc(Cl)c1 | -0.55% (inactive)

SMILES | inhibition
CCN(C(=O)Cc1nc(N)n[nH]1)C1(C(=O)Nc2ccc(C)cc2)CCCCC1 | 63% (active)
O=[N+]([O-])c1cnc(N2CCN(Cc3ccccc3)CC2)c([N+](=O)[O-])c1 | -6.34% (inactive)
CC(=O)NC(c1ccccc1)c1ccc2cccnc2c1O (stereo not given) | 54.5% (active)
CCN(CC)C(=O)C1CCCN(Cc2cccc(Cl)c2)C1 (stereo not given) | 55.2% (active)
CCN1CCN(CCOCCOc2ccccc2OCc2ccccc2)CC1 | 80.8% (active)
O=C(c1ccc(NC(=S)NCc2ccc(F)cc2)cc1)N1CCCC1 | 22.4% (inactive)
Clc1ccc(Cl)c(N2Cc3cc4c(cc3C2)CN(c2cc(Cl)ccc2Cl)C4)c1 | 4.43% (inactive)
CC(=O)NC(CC(C)C)C(=O)NC(C(=O)OCc1ccccc1)C(C)C (stereo not given) | 11.1% (inactive)
COc1ccccc1N1CCN(S(=O)(=O)c2ccccc2[N+](=O)[O-])CC1 | -2.42% (inactive)
Cc1ccc(NC(=O)c2cc3n(n2)C(C(F)(F)F)CC(c2ccc(Cl)c(Cl)c2)N3)cc1C (stereo not given) | 12.4% (inactive)
C/C(=N\Nc1nc(C(C)(C)C)cs1)c1ccccc1O | 6.2% (inactive)
CCOc1cc(CN2CCN(Cc3ccccn3)CC2)ccc1OC | 62.3% (active)
CC1CN(CCOc2ccccc2[N+](=O)[O-])CC(C)O1 (stereo not given) | 50.7% (active)
COc1cc(Nc2nc(-c3ccc(OC)c(OC)c3)nc3ccccc23)cc(OC)c1 | -23% (inactive)
COc1ccc(OC)c(CN2CCC3(CCC(CNC(C)=O)O3)CC2)c1 (stereo not given) | -3.91% (inactive)
C=CCNC(=O)c1sc(=S)n(CC)c1N | 60.2% (active)
CC(C)C(c1nnnn1C(C)C)N1CCN(c2ccccc2F)CC1 (stereo not given) | 7.59% (inactive)
N#CC1=C(SCC(=O)Nc2cccc(F)c2)NC(=O)CC1c1ccccc1F (stereo not given) | 3.64% (inactive)
N#Cc1c(/N=C/c2ccccc2OCC(=O)O)sc2c1CCCC2 | 2% (inactive)
c1cc2c(cc1CN1CCN(C3CCCCC3)CC1)OCO2 | 60.9% (active)
c1nc(SCc2ccc3c(c2)OCO3)c2[nH]cnc2n1 | 5.04% (inactive)
CCOCCOC(=O)C1=C(C)NC(=O)NC1c1ccccc1 (stereo not given) | 2.55% (inactive)
CC(C)(C)c1ccc(OCC(=O)OCC(=O)Nc2sc3c(c2C(N)=O)CCC3)cc1 | 0.98% (inactive)
CC(=O)N1CCc2cc(Br)cc(S(=O)(=O)N3CCN(Cc4ccccc4)CC3)c21 | 13.2% (inactive)

SMILES | inhibition
COc1cccc(OC)c1C(=O)Nc1ccc(Cl)cn1 | -14.5% (inactive)
COCCCN(C(=O)c1cc2ccccc2o1)C1(C(=O)Nc2ccccc2)CCCC1 | 6.26% (inactive)
C[n+]1ccc(C(=O)N/N=C/c2ccc(Cl)cc2Cl)cc1 | 0.41% (inactive)
O=[N+]([O-])c1ccccc1S(=O)(=O)N1CCN(C2Cc3ccccc3C2)CC1 | 52.9% (active)
Oc1c(C(Nc2ccccn2)c2cccnc2)ccc2cccnc12 (stereo not given) | 58.1% (active)
O=c1[nH]nc(SCc2cn3cc(Cl)ccc3n2)c(=O)[nH]1 | -5.72% (inactive)
Cc1ccc(OCCCCNCCN2CCOCC2)c(Br)c1 | 65.7% (active)
N#Cc1ccc(OCC(=O)Nc2nc(-c3ccccn3)cs2)cc1 | 64.9% (active)
COc1ccc(C2C(C(C)=O)=C(C)N=c3s/c(=C\c4cc(C)n(-c5ccc(Cl)cc5)c4C)c(=O)n32)c(OC)c1 (stereo not given) | 0.25% (inactive)
CCc1ccc(NC(=O)CS(=O)CC(=O)NCCCc2ccccc2)cc1 (stereo not given) | 60.7% (active)
CCOc1ccc(CN2CCCC(C(=O)N(C)Cc3ccccc3)C2)cc1 (stereo not given) | 45.6% (inactive)
O=C(N/C(=C\c1ccccc1F)C(=O)N1CCCCC1)c1ccc([N+](=O)[O-])cc1 | 17.1% (inactive)
CC(C)N(CCNc1nc(N2CCCC2CO)nc2nc[nH]c12)C(C)C (stereo not given) | 5.38% (inactive)
CNC(=O)/C(C#N)=C/c1cn(CC(=O)NCCOC)c2ccccc12 | 5.66% (inactive)
COC(=O)c1ccccc1NC1=C/C(=N/S(=O)(=O)c2ccccc2)c2ccccc2C1=O | 23.4% (inactive)
Cc1cccc(N2CC(O)=C(c3nc4ccccc4c(=O)[nH]3)C2=N)c1C | -2.19% (inactive)
COCCCN1C(=O)c2cccc3cccc(c23)C1=O | 1.36% (inactive)
c1ccc(CCCCNc2nccc(Nc3ccncn3)n2)cc1 | 61.3% (active)
Cc1cnc(NCc2ccc3c(c2)OCO3)nc1NCCN1CCOCC1 | 16% (inactive)
O=C1NC(c2c(F)cccc2Cl)C(C(=O)c2cccs2)C(O)(C(F)(F)F)N1 (stereo not given) | -3.71% (inactive)
COC(=O)CSc1nc(C2CC2)nc2ccccc12 | 72.1% (active)
CN1CCc2cc(CNC(=O)CC3C(=O)NCCN3CCc3ccccc3)ccc21 (stereo not given) | -15.3% (inactive)
CCCN1CCc2nc(NC(=O)COc3ccc(Cl)cc3Cl)sc2C1 | 4.61% (inactive)
